Results on 40 molecules are retold here after PubChem BioAssay (EPA / NIEHS).

Active and inactive are the calls of the source. The calls were made as follows: active = hit-call score of the fitted dose curve at least 0.9, where 1 is the maximum; inactive = score below 0.9.

Read-out in this assay: Cyclin D1 (CCND1), CCND1 (gene 595)
Kind of assay: LTEA_HepaRG_CCND1: Life Technologies and Expression Analysis (LTEA) Assay for Cyclin D1 (CCND1) using HepaRG (AID 2283451).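 As to AC50: TaqMan qRT-PCR transcript level normalised to ACTB GAPDH and POLR2A housekeeping genes.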 The settings on record: mRNA level, 48 h; actives raise or lower the signal. How it is done:
LTEA_HepaRG is a cell based, multiplexed-readout assay that uses HepaRG, a human liver cell line, with measurements taken at 48 hours after chemical dosing on a 96-well plate.LTEA_HepaRG_CCND1 is one of 102 assay component(s) measured in the LTEA HepaRG cell culture assay. It is a marker of Cell proliferation, survival, death.Data from the assay component LTEA_HepaRG_CCND1 was analyzed into 1 endpoint. This assay endpoint, LTEA_HepaRG_CCND1, was analyzed with bidirectional fitting relative to DMSO as the negative control and baseline of activity. Using a type of inducible reporter, measures of mRNA induction for gain or loss-of-signal activity can be used to understand regulation of transcription factor activity. To generalize the intended target to other relatable targets, this assay endpoint is annotated to the cell cycle intended target family, where the subfamily is Cell proliferation, survival, death.
A total of 1060 chemcials from the ToxCast library were tested in eight-point concentration-response experiments. Cell culture and cytotoxicity assays were conducted at Thermo Fisher Scientific's Custom Services facility (Madison, WI). A single lot of human HepaRG cells (Thermo Fisher Scientific, Frederick, MD) was used for the cell culture experiments. 96-well format collagen type I coated plates of human HepaRG cells were prepared using established methods. Briefly, cryopreserved HepaRG cells were thawed, plated at a density of approximately 100,000 cells/well in HepaRG Thaw, Plate, and General Purpose media (HPRG770, Thermo Fisher Scientific), and incubated for 48 hours. 0.5% DMSO was selected as vehicle control to balance the requisite need of DMSO in HepaRG cultures to maintain differentiation (for example, baseline metabolism, proportions of hepatocytes vs. cholangiocytes), while enabling further hepatic receptor pathway activation (for example, PXR and CAR) in response to chemical exposure. 48 hours after plating, the culture medium was replaced with HepaRG Serum-Free Incudtion Media. Cells were exposed to each test chemical in duplicate and maintained in CO2 incubators for another 48 hours. Chemical plates were thawed to room temperature and 200x concentrations of treatment groups were prepared. 8-point conentration-reponse curves were made with the highest exposure at 100 uM, followed by half-log dilutions, all in 0.5% DMSO. Each test plate contained variouse controls, induction positive controls (1mM phenobarbital), cytotoxicity positive controls ([…] aflatoxin B1), vehicle controls (0.5% DMSO), and total lysis controls (0.5% DMSO). Cell morphology images were taken using an Essen IncuCyte FLR automated microscope, with six 96-well plates imaged in about 24 minutes. Images were captured and exported and JPEG files. Spent culture media was transfered to black-well plates for the LDH assay, and remaining media was sorted at -80 C for later use. Cells were treated with RLT buffer and frozen until shipped for gene expression analysis. Total RNA was isolated from the cell suspension in 75 uL of Buffer RLT (Qiagen, Germantown, MD 20874) by Quintiles/Expression Analysis (Durham, NC) using a custom isolation procedure. Total RNA from each plate well was transferred to a preamplification plate. Fluidigm's 96.96 Dynamic ArrayTM (Fluidigm, Amsterdam, the Netherlands) technology was used for gene expression analyses by quantitative reverse transcription polymerase chain reaction (qRT-PCR, performed by Quintiles/Expression Analysis, Durham, NC)89. Standard TaqManTM Assays (Applied Biosystems/ThermoFisher Scientific, Foster City, CA) were used to assess the expression of 93 genes selected based on their selectivity and sensitivity to important hepatic receptors known to be modulated by environmental chemicals; importance in human hepatocyte functionality; and hepatotoxicity. […]
For `CC(CO)OC(C)CO` (stereo not given) (tested in a mixture with another compound), the call was inactive.

As for `NCCO`, the call was inactive.

As to `Nc1ccc2c(c1)C(=O)c1ccccc1C2=O`, the AC50 – broadly, the concentration at which the activity in the assay is half-maximal – is 1.19 µM (active).

Take `NS(=O)(=O)c1cc2c(cc1Cl)NCNS2(=O)=O`: the result was inactive.

As for `Cc1c(C(=O)O)c(O)cc2c1C(=O)c1c(O)c([C@@H]3O[C@H](CO)[C@@H](O)[C@H](O)[C@H]3O)c(O)c(O)c1C2=O`, the molecule was classed as inactive.

Turning to `CC(C)(C)c1cc(O)c(C(C)(C)C)cc1O`, the call was inactive.

As for `Cc1cccc(C)c1O`, the outcome was inactive.

Turning to `CNC(=O)[C@H]1O[C@@H](n2cnc3c(NCc4cc(Cl)ccc4OCc4cc(C)no4)ncnc32)[C@H](O)[C@@H]1N`, the molecule was classed as inactive.

Regarding `Oc1ccc2ccccc2c1N=Nc1ccccc1`, the half-maximal activity concentration (AC50) was 9.92 µM (active).

On to `Cc1ccc(N(C)C)cc1`, for which the molecule was classed as inactive.

With `COc1ccc2c(c1)c(CC(=O)O)c(C)n2C(=O)c1ccc(Cl)cc1`, the molecule was classed as inactive.

For `Nc1ccccc1N`, the result was inactive.

With `Cc1cccc(Nc2cc(Cl)nc(SCC(=O)O)n2)c1C`, the call was inactive.

As to `CN1CCCC1=O`, the molecule was classed as inactive.

For `CCCCN(CCCC)CCCC`, the outcome was inactive.

With `COc1cc(-c2nc(NC(=O)c3cc4cc(C)cc(C)c4n3CC(=O)O)sc2CCC2CCCCC2)c(OC)cc1Cl`, the AC50 is 18.4 µM (active).

In the case of `Cc1oc(-c2ccccc2)nc1CCOc1cccc2c1ccn2CCC(=O)O`, the AC50 is 50 µM (active).

As for `Cc1nc(-c2ccc3c(c2)CCN(CCC2CCC(NC(=O)/C=C/c4ccc(F)cc4)CC2)CC3)no1` (stereo not given), the molecule was called inactive.

Regarding `CC(C)c1ccc(C(=O)N=C(N)N)cc1S(C)(=O)=O`, the AC50 was 0.493 µM (active).

For `Cc1ccc(C)c(O)c1C`, the call was inactive.

`CC(=O)OCCOCCOCCOC(C)=O`: the outcome was inactive.

For the molecule `O=c1c(O)c(-c2ccc(O)c(O)c2)oc2cc(O)cc(O)c12`, the result was inactive.

With `Nc1nc(N)c2nc(CNc3ccc(C(=O)N[C@@H](CCC(=O)O)C(=O)O)cc3)cnc2n1`, the call was inactive.

As to `COc1ccc(S(=O)(=O)N2C(=O)[C@@](c3ccccc3OC)(N3C[C@H](O)C[C@H]3C(=O)N(C)C)c3cc(Cl)ccc32)c(OC)c1`, the AC50 was 85.5 µM (active).

Take `CNCc1cc(F)ccc1Oc1ccc(Cl)c(Cl)c1`: the result was inactive.

In the case of `CC1(C)NC(=O)NC1=O`, the call was inactive.

As for `CC=Cc1ccc(O)c(OC)c1`, the result was inactive.

Consider `CC(=O)OC/C=C(\C)CCC=C(C)C`, for which the molecule was classed as inactive.

`CCCCCCCC=O`: the outcome was inactive.

For `CC1=C(/C=C/C(C)=C/C=C/C(C)=C/CO)C(C)(C)CCC1`, the molecule was called inactive.

For `NCC1(Cc2noc(=O)[nH]2)CCCCC1`, the molecule was classed as inactive.

As to `Clc1cc(Cl)c(Cl)cc1Cl`, the result was inactive.

Turning to `CCOC(=O)CCC(=O)OCC`, the molecule was classed as inactive.

`CCCCCCCCCCCC(=O)OC`: the molecule was called inactive.

For `Cc1ccc(C(C)C)c(O)c1`, the call was inactive.

`OC[C@@H](O)[C@@H](O)[C@H](O)[C@H](O)CO`: the molecule was classed as inactive.

In the case of `CCCCc1ccc2c(n1)[C@@H](c1ccc(OC)cc1C[C@H](C)C(=O)O)[C@H](C(=O)O)[C@H]2c1ccc2c(c1)OCO2`, the molecule was classed as inactive.

As for `CCNc1cccc(C)c1`, the outcome was inactive.

Take `CCCCCCCCCCCCCO`: the molecule was classed as inactive.

As for `CCCCCCCCCCCCCCCC`, the molecule was classed as inactive.
